This is part of a sample that, as a whole, favours compounds with a hit. Of some 83,000 tested, about 20% had one in any assay.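 Treatment: one concentration, 48 hours, 96-well format. Scoring: percent growth, with anything below 10 considered active.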 A number with no mark means an inactive call. Active and inactive are the calls of the source.

Drawing on PubChem BioAssay (NCI), this text covers growth for five molecules.

Common to all, as to test: NCI-60 one-dose screen, 48 h (100 = growth as untreated, 0 = no growth, -100 = all killed)
What all share (settings): 10 µM unless noted

Assay [1] deals with SK-MEL-2 melanoma.
Assay [2] relates to SN12C renal.
The subject of assay [3] is UO-31 renal.
Assay [4] relates to TK-10 renal.
Assay [5] concerns ACHN renal.
Assay [6] concerns CAKI-1 renal.
The test system of assay [7] is A498 renal.
For assay [8], the system named is CCRF-CEM leukemia.
The test system of assay [9] is MOLT-4 leukemia.
Assay [10] has as its system SR leukemia.
The test system of assay [11] is RPMI-8226 leukemia.
The subject of assay [12] is OVCAR-8 ovarian.
For assay [13], the system named is OVCAR-5 ovarian.
In assay [14] the test system is OVCAR-4 ovarian.
Assay [15] relates to SK-OV-3 ovarian.
Assay [16] deals with IGROV1 ovarian.
For assay [17], the system named is OVCAR-3 ovarian.
The subject of assay [18] is HS 578T breast.
Assay [19] relates to NCI/ADR-RES ovarian.

On to `COc1ccc(/C=C/C(=O)c2cc(OC)c(OC)c(OC)c2)cc1OCC(=O)Nc1nc2ccc(OC(F)(F)F)cc2s1`, for which the growth in [1] is 45.7%; in assay [2] it was 19.1%; in assay [3] it was 3.8% (active); in assay [4] it was -6.47% (active); in [5], -1.17% (active); in [6], 9.57% (active). In addition, the growth was 68.1% in assay [7]; 20.4% in assay [8]; 0.429% (active) in [9]; 11.6% in assay [10]; 6.47% (active) in [11]; 3.67% (active) in assay [12]. In addition, the growth was 96.3% in [13]; -7.18% (active) in assay [14]; -11.8% (active) in [15]; -1.97% (active) in assay [16]; -77.3% (active) in [17]; -20.8% (active) in [18]. Moreover, the growth in assay [19] was -13.5% (active).

`CCOc1c(OC)cc2c(c1O)C(=O)N[C@@H]1[C@@H](O)[C@@H](O)[C@H](O)C[C@@H]21`: the growth was 106% in [1]; 104% in [2]; 92.9% in assay [3]; 93.9% in assay [4]; 103% in assay [5]; 91.3% in assay [6]. For the same molecule, the growth in assay [7] was 99.5%; in [8], 103%; in [9], 92.4%; in [10], 89.2%; in assay [11] it was 103%; in assay [12], 101%. For the same molecule, the growth was 98.7% in [13]; 107% in assay [14]; 98.1% in assay [15]; 102% in [16]; 102% in [17]; 100% in [18]. Also, in assay [19], the growth was 110%.

On to `C#CCO[C@H]1CC(CC#C)(CC#C)C(=O)[C@@H]2[C@H]1[C@H]1C[C@@H]3[C@@]4(C)CCC[C@@](C)(C(=O)OC)[C@@H]4CC[C@@]23C=C1C(C)C`, for which the growth in [1] is 97.9%; in assay [2], 94.1%; in assay [3], -34.5% (active); in [4], 99.2%; in assay [5], 72.7%; in assay [6], 41%. For the same molecule, the growth was 85.7% in assay [7]; -41.5% (active) in assay [8]; 76.7% in assay [9]; -4.27% (active) in [10]; 58.4% in assay [12]; 92.3% in assay [13]. Moreover, the growth in assay [14] is 85.2%; in assay [15] it was 95.8%; in [16], -64.2% (active); in [17] it was 71.7%; in assay [18], 94.2%; in assay [19], 78.5%.

`Cc1ccc(S(=O)(=O)Oc2ccc3sc4cccc(NCCN(C)C)c4c(=O)c3c2)cc1`: the growth in assay [1] is -71.2% (active); in assay [2], -77.2% (active); in assay [3], -95.5% (active); in [4], -83.2% (active); in assay [5], -95.9% (active); in [6] it was -97.8% (active). For the same molecule, the growth in assay [7] is -96% (active); in [8] it was -45.8% (active); in assay [9] it was -32.7% (active); in [10], -19.4% (active); in assay [11] it was -48.2% (active); in assay [12], -67.3% (active). The growth was -92.4% (active) in assay [13]; -93.2% (active) in [15]; -79.6% (active) in assay [16]; -95.4% (active) in assay [17]; -58.3% (active) in [18]; -90.7% (active) in assay [19].

Consider `CCCn1cnc2c(c1=N)C(c1ccc(F)cc1)c1sc3c(F)cccc3c1O2` (stereo not drawn), for which the growth in assay [1] is 45.8%; in assay [2], 58.6%; in [3], 53.9%; in assay [4] it was 80.3%; in assay [5], 56.8%; in assay [6], 30.6%. The growth in assay [7] is 51.1%; in assay [8] it was 20.4%; in assay [9], 43.8%; in [10], 28.8%; in assay [11] it was 39.7%; in [12], 59.1%. Further, the growth is 81.4% in [13]; 76.7% in assay [14]; 71% in [15]; 46.2% in assay [16]; 10.5% in assay [17]; 28.7% in [18]. The growth in assay [19] is 31.1%.
